Bioassay records (PubChem BioAssay)
In the library only some 4.7% were active in any assay of this set; here they are far more common.
TRHR agonist – activates the human TRH receptor. TRHR cells, calcium flux fluo-8, FDSS agonist mode. activation, % at 2 µM. actives 0.18% (n = 360,000). AID 493084
Target sequence (P34981 whole entry, looked up): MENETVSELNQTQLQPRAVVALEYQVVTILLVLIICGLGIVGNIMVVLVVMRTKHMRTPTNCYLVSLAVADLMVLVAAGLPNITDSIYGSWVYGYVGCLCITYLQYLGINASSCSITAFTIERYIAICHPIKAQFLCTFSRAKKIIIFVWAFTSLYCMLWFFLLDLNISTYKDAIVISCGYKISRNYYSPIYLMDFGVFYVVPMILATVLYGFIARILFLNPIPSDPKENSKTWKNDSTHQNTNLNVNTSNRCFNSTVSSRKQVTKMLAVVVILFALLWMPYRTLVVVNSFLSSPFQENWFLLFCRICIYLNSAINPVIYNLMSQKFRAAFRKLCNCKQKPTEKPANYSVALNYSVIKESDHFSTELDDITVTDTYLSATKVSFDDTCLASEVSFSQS
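Read-out: compound-evoked intracellular calcium rise in TRHR cells, fluo-8 dye, kinetic FDSS fluorescence at 1 s/cycle following a 10-cycle baseline. Cells cultured overnight before dye loading (30 min–1.5 h, RT).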
TRHR enhancer – allosterically enhances the human TRH receptor. enhancement, % at 2 µM. actives 0.66% (n = 360,000). AID 493056. P34981. TRHR cells, fluo-8 calcium fluorescence, EC20 TRH enhancement; in the data active = enhancement above about 30%
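TRHR-expressing cells loaded with fluo-8 calcium dye were read kinetically (ex 480/em 530) during compound addition, then stimulated with an EC20 of TRH (10 nM final). Enhancement of the Gq-mediated intracellular calcium response was scored.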
D1 PAM – potentiators of human D1 dopamine receptor | P21728 | HEK293 TREx D1 cells, calcium flux, dopamine EC20 potentiation | potentiation, % at 10 µM | actives 0.036% (n = 360,000) | AID 504651; in the data active = potentiation above about 30%
D1 ag – human D1 receptor agonism | activation, % at 2 µM | actives 1% (n = 360,000) | HEK293 T-REx D1 cells, calcium flux, agonist mode | P21728 | AID 504660
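Agonism was scored from calcium flux recorded over 180 s (1 read/s) after pintool compound addition, following a 10-cycle baseline. Cells were inducible force-coupled HEK293 TREx D1, plated overnight at 30 C and loaded with no-wash calcium dye.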
D1 antagonist – human D1 dopamine receptor antagonism | HEK293 TREx D1 cells, calcium flux, dopamine EC80; active compounds read low | activity change, negative = inhibition, % at 10 µM | actives 3.2% (n = 360,000); in the data active = activity change below about -30%
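Kinetic fluorescence of a calcium dye serves as the read-out. D1-expressing Hek293 Trex cells, induced overnight at 30 C, are exposed to compound for 180 s before an EC80 dopamine addition, then read 180 s further.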
Numbers stand for hits; i = inactive; nt = no result given; ! = repeats disagree. Rule as the data show it, unless noted: active = activation above about 30%; inactive = the rest.

SMILES	TRHR agonist	TRHR enhancer	D1 PAM	D1 ag	D1 antagonist
c1ccc(-n2nnnc2Oc2ccc(-n3ccnc3)cc2)cc1	i	i	i	i	i
CC(C)Oc1ccc(CNC(=O)C2CCN(C(=O)N3CC(C)Oc4ccccc43)CC2)cc1 (centres undefined)	i	i	i	i	i
CC(C)c1ccc(CN2CCN(C(=O)CSc3nnnn3C3CC3)CC2)cc1	i	i	i	i	-35.6
O=c1oc2c(CN3CCCC3)c(O)ccc2cc1-c1ccccc1	i	i	i	i	i
CCCS(=O)(=O)c1c(S(=O)(=O)CCC)c2cc(C(C)(C)C)ccn2c1C(=O)c1ccccc1	i	i	i	i	i
CN(C)c1ccc(/C=C(\C#N)C(=O)Nc2nc3c(s2)CCN(Cc2ccccc2)C3)cc1	i	i	i	68.2	i
Cc1ccc(C2=NC(c3ccc(F)cc3)=Nc3ccc(C)cc3N2)cc1	i	i	i	i	-40
CCc1ccc(NC(=O)N2CCN(c3nnc(C)c4c(C)n(-c5ccc(Cl)cc5)nc34)CC2)cc1	i	i	i	i	i
CCCCCn1ccc(=N)cc1	i	36	i	i	i
CC(C)CCOc1ccc(C(=O)N2CCCC2C(=O)O)cc1 (centres undefined)	i	i	i	i	i
CN(C[C@H](CC1CCCCC1)N(C[C@H](Cc1ccccc1)N(CCc1ccccc1)N=O)N=O)N=O	i	i	i	i	i
O=C(CCc1ccccc1)NC(=S)Nc1ccccc1[N+](=O)[O-]	i	i	i	i	-34.0
CC(=O)c1sc2nc(-c3cccs3)ccc2c1N	i	i	i	i	i
COc1cccc(C(=O)Nc2ccccc2-c2nnc(-c3cc(OC)ccc3Br)o2)c1	i	i	i	i	i
CCOC(=O)CSc1nc2c(sc(=S)n2-c2ccccc2)c(=O)[nH]1	i	i	i	i	i
O=C(CCNC(=O)c1ccccc1)N=Nc1c(O)[nH]c2ccccc12	i	i	i	i	i
Cc1cccc(N2CCN(S(=O)(=O)c3ccc4c(c3)CCN4C(=O)CCC(=O)O)CC2)c1C	i	i	i	i	i
Cc1cc(=O)oc(C)c1C(=O)OCC(=O)c1ccccc1	i	i	i	i	i
C=CCNS(=O)(=O)c1ccc(N2C(=O)c3ccccc3C2=O)cc1	i	i	i	i	i
COc1cc2[nH]c(=O)n(CCC(=O)N3CCN(c4ccc(Cl)cc4)CC3)c(=O)c2cc1OC	i	i	i	i	i
CCOC(=O)N1CCC(N2Cc3cccc(C(=O)Nc4ccc(F)cc4)c3C2=O)CC1	i	i	i	i	-53
Cc1ccc(CSc2nc(-c3ccccc3C)nc3c2Cc2c(CO)cnc(C)c2O3)cc1	i	i	i	i	i
CCOc1ccccc1NC(=O)N1CCc2cc(S(=O)(=O)N3CCC(C)CC3)ccc21	i	i	i	i	i
Cc1ccccc1C(=O)Nc1cc(NC(=O)c2ccccc2C)cc(C(=O)O)c1	i	i	i	i	-38
COc1ccc(CNC(=O)c2cc(-c3ccc(OC)c(OC)c3)nc3n[nH]c(-c4ccc(C)cc4)c23)cc1	i	i	i	i	i
SMILES	TRHR agonist	TRHR enhancer	D1 PAM	D1 ag	D1 antagonist
CCCCNc1oc(-c2ccc(COc3ccccc3C)o2)nc1C#N	i	i	i	i	i
CC(=O)c1ccc(OCCCC(=O)N2CCN(S(=O)(=O)c3ccc(C)cc3C)CC2)cc1	i	i	i	i	-31
CN=c1scc(-c2ccc(OC)cc2)n1/N=C(\C)c1cccnc1	i	i	i	i	-54.7
O=[N+]([O-])C(C1CCS(=O)(=O)C1)C1CCS(=O)(=O)C1 (centres undefined)	i	i	i	i	-33
Cc1nc2c(-c3ccccc3)c(C)nn2c(C)c1CCC(=O)NCc1ccccc1	i	i	i	i	i
COc1ccc(NC(=O)c2cc([N+](=O)[O-])ccc2O)cc1	i	i	i	i	-31
Fc1ccc(-n2ncc3c(NC4CCCCCC4)ncnc32)cc1	i	i	i	i	i
COc1cccc(-c2cn3c(n2)sc2cc(C(=O)NCCCc4ccccc4)ccc23)c1	i	i	i	i	-34
C/C(=N\NC(=O)COc1ccc([N+](=O)[O-])cc1)c1ccco1	i	i	i	i	i
CCC(=O)c1ccc2ncccc2c1	i	i	i	i	-30.4
Cc1ccc(S(=O)(=O)N(C)C)cc1NC(=O)C1CCN(C(=O)Nc2ccccc2)CC1	i	i	i	i	-33.7
COc1cc(/C=N/NC(=O)CCN2CCCCC2)ccc1O	i	34.4	i	i	i
N#C/C(=C\c1coc2ccccc2c1=O)C(N)=S	i	i	i	i	i
Cn1c(CCN2CCN(c3ccccc3)CC2)nc2cc(NC(=O)c3ccco3)ccc21	i	33	i	i	i
CCOC(=O)c1c(-c2ccc(OC)cc2)csc1/N=C/C1=C(O)CCCC1=O	i	i	i	37	i
O=C(OCn1nnc2ccccc2c1=O)c1ccc(O)cc1	i	i	i	i	i
CC(OC(=O)c1ccc(S(=O)(=O)N(C)C)cc1)C(=O)Nc1ccc(Cl)cn1 (centres undefined)	i	i	i	i	-60
CCOC(=O)C(NC(=O)CCl)(Nc1sc(C)c(CC)c1C#N)C(F)(F)F (centres undefined)	i	i	i	i	i
CCOCCCNC(=O)c1cnc2sc(N3CCCCCC3)nn2c1=O	i	i	i	i	-30.7
NCC12CC3CC(C1)CC(c1ccc(Br)cc1)(C3)C2	i	i	i	i	i
CCOC(=O)[C@H]1[C@H]2COc3ccc(Br)cc3[C@@H]2N2C(=O)CN(Cc3ccc(OC)cc3)C(=O)[C@@]12C	i	i	i	i	-30
Cc1cc(=O)n(CC(=O)NC(C)c2ccccc2)c2c1c(C)nn2-c1cccc(F)c1 (centres undefined)	i	i	i	i	i
CC(Oc1ccc(F)cc1)C(=O)Nc1ccc(S(=O)(=O)NC2=NCCCCC2)cc1 (centres undefined)	i	i	i	33	i
Cc1nc(SCC(=O)c2ccc(Cl)cc2)c([N+](=O)[O-])[nH]1	i	i	i	i	-40
CCC(=O)Nc1ccc(-c2nnc3c4ccccc4c(C)nn23)cc1	i	i	i	i	-39
COc1ccc(OC)c(NS(=O)(=O)c2c(C)nc3sccn3c2=O)c1	i	i	i	i	i
O=[S+]([O-])(c1cc2ccccc2o1)N1CCN([S+](=O)([O-])c2c(F)cccc2F)CC1	i	i	i	i	i
O=C(c1ccc(Cl)cc1)c1c[nH]c(C(=O)NNc2cccc(Cl)n2)c1	i	i	i	i	-31.4
